This is part of a sample that, as a whole, favours compounds with a hit. Of some 79,000 tested, about 15% had one in any assay. Active and inactive are the calls of the source. No stated cut-off is given here; in the data, active means growth inhibition above about 70%; inactive means the rest.
How the values were obtained:
[1] = NCI Yeast Anticancer Drug Screen. Data for the rad50 strain (AID 155);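 further: 0% = growth of vehicle-only cultures of the same strain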; conditions: S. cerevisiae rad50 strain growth inhibition; at 50.0 µM; active compounds read high
Outline: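 Inhibition values express reduced yeast growth in compound-treated cultures relative to vehicle-treated controls.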

[2] = NCI Yeast Anticancer Drug Screen. Data for the mec2-1 strain (AID 157); conditions: S. cerevisiae mec2-1 strain, at 50.0 µM, active compounds read high
Outline: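 Each compound was tested on mec2-1 yeast, a strain altered in DNA damage repair or cell cycle control. Growth inhibition is reported relative to vehicle.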

[3] = NCI Yeast Anticancer Drug Screen. Data for the sgs1 mgt1 strain (AID 161);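 further: 0% = growth of cultures given vehicle only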; conditions: S. cerevisiae sgs1 mgt1 strain, at 50.0 µM, active compounds read high
Outline: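 Inhibition of yeast growth, normalised to vehicle-treated controls, is reported for a strain bearing genetic alterations in DNA damage repair.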

[4] = NCI Yeast Anticancer Drug Screen. Data for the cln2 rad14 strain (AID 165);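 further: 0% = growth equal to vehicle treated cultures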; conditions: S. cerevisiae cln2 rad14 strain, at 50.0 µM, active compounds read high
Outline: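 Test compounds were added to cln2 rad14 yeast cultures; inhibition of growth was then determined by comparison with vehicle treatment.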

[5] = NCI Yeast Anticancer Drug Screen. Data for the bub3 strain (AID 167); conditions: S. cerevisiae bub3 mutant strain, at 50.0 µM, active compounds read high
Outline: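 Steps: expose the mutant yeast strain to compound; grow alongside vehicle-treated cultures; measure growth; express inhibition against the vehicle cultures.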

[6] = NCI Yeast Anticancer Drug Screen. Data for the mlh1 rad18 strain (AID 175); conditions: S. cerevisiae mlh1 rad18 strain growth inhibition; at 50.0 µM; active compounds read high
Outline: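 Inhibition values reflect reduced growth of mutant yeast versus vehicle-treated controls following compound exposure; the mutations affect DNA damage repair.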

Measured: growth inhibition

CC1N2C3(c4ccccc4)OC(c4ccccc4)(c4ccccc43)C12c1ccccc1 (stereo unspecified)
inactive: [1] 9.8% | [2] 13.2% | [3] 4.95% | [4] 31.9% | [5] 0.8% | [6] 4.05%

CCCCOP(=O)(CSCC)OCCCC
inactive: [1] -6.2% | [2] 0.1% | [3] -16.6% | [4] 16.2% | [5] 14.9% | [6] -1.4%

COc1ccc2c(c1)[C@@]13CCCC[C@H]1[C@@H](C2)N(C)CC3=O
inactive: [1] 41.5% | [2] 26.9% | [3] -14.3% | [4] 9.65% | [5] 3% | [6] -48%

O=P(Oc1ccccc1)(Oc1ccccc1)C(O)c1ccccc1 (stereo unspecified)
inactive: [1] 11.2% | [2] 3.55% | [3] 16.8% | [4] 0.65% | [5] -8.4% | [6] -2%

O=C1c2ccccc2C2(O)C3C=CCCN3CN12 (stereo unspecified)
inactive: [1] 2.65% | [2] 9.1% | [3] -1.25% | [4] 4.15% | [5] -4.05% | [6] -6.75%

O=S(=O)(F)c1cc(Cl)c(O)c(S(=O)(=O)F)c1
inactive: [1] 10.1% | [2] 6.25% | [3] 5.8% | [4] 3.65% | [5] -2.75% | [6] 10.1%

COc1ccc(/C=C/C=C2C(=O)NC(=S)NC2=O)cc1
inactive: [1] 25.6% | [2] 4.55% | [3] 29.1% | [4] 11.2% | [5] 0.75% | [6] 25.2%

O=P(Nc1ccc2ccccc2c1)(Nc1ccc2ccccc2c1)N(CCCl)CCCl
inactive: [1] -4.3% | [2] -3.5% | [3] 4.7% | [4] 4.2% | [5] -12.3% | [6] -12.8%

O=S1(=O)CC2(N3CCOCC3)C3CCC(C3)C21 (stereo unspecified)
inactive: [1] 24% | [2] 4.6% | [3] 0.6% | [4] -0.4% | [5] 9.15% | [6] 11.6%

CCOC(=O)P(=O)(OCC)OCC
inactive: [1] 6.9% | [2] -37.2% | [3] -11% | [4] -1.2% | [5] 4.95% | [6] -1.1%

O=N[O-].[Co].[NH-]CC[NH-].[NH-]CC[NH-].[NH2-]
inactive: [1] 5.35% | [2] 7.5% | [3] -6.25% | [4] 4.95% | [5] 4.85% | [6] -2.4%

CC(C(=O)c1ccccc1)N(C)C (stereo unspecified)
inactive: [1] 2.15% | [2] -6.85% | [3] -4.2% | [4] -50.4% | [5] -19.7% | [6] 5.5%

CC(C)(C)Nc1ccccc1.[C-]#[O+].[C-]#[O+].[C-]#[O+].[Cr]
inactive: [1] -7.75% | [2] -2.3% | [3] -0.55% | [4] 10.3% | [5] 28.4% | [6] 6.3%

COP(=O)(OC)C(C)(C)NC(=O)NC(F)(F)F
inactive: [1] -1.9% | [2] -14.9% | [3] -24.6% | [4] 28.9% | [5] 11.1% | [6] -4.25%

COc1ccc2[se]c(C)nc2c1
inactive: [1] -26.2% | [2] -35.1% | [3] 5.3% | [4] -2.6% | [5] -17.3% | [6] -18.6%

Cc1ccc(Cl)c2c1CC(=[N+]=[N-])C2=O
inactive: [1] 10.2% | [2] 5.2% | [3] 8.7% | [4] -0.45% | [5] 10.5% | [6] 7.15%

[Se]=[Hf]=[Se]
inactive: [1] 1.35% | [2] -24.7% | [3] -28.7% | [4] -8.6% | [5] -11.8% | [6] -26.6%

CN(C)C1C(=O)C(C(=O)NP(=O)(NCCCO)N(CCCl)CCCl)=C(O)C2(O)C(=O)C3=C(O)c4c(O)cccc4C(C)(O)C3CC12 (stereo unspecified)
inactive: [1] 27.6% | [2] 20.1% | [3] 21.9% | [4] 15.3% | [5] 25.6% | [6] 6.9%

CC1(C)OC2COC(CN=[N+]=[N-])C2O1 (stereo unspecified)
inactive: [1] 14.4% | [2] 8.65% | [3] 0.9% | [4] -0.8% | [5] 3% | [6] -3.75%

CC(C)(C)OO
inactive: [1] 5.35% | [2] 7.05% | [3] 0.95% | [4] -0.6% | [5] 22.4% | [6] -17%

C1CN1[PH+](N1CC1)N1CC1.[C-]#[O+].[C-]#[O+].[C-]#[O+].[C-]#[O+].[C-]#[O+].[W]
inactive: [1] -12.8% | [2] -3.85% | [3] -21% | [4] -43.9% | [5] 13.1% | [6] 3.1%

COc1ccn(C)c(=O)c1C#N
inactive: [1] 3.15% | [2] 0.3% | [3] -6.35% | [4] 5.6% | [5] 2.15% | [6] -2.4%

O=C(O)C(CP(=O)(O)O)=C(Cl)Cl
inactive: [1] -21.4% | [2] 12.3% | [3] -13.9% | [4] -8.95% | [5] -6.15% | [6] -9.75%

O=P(O)(O)SP(=O)(O)O.[Mn]
inactive: [1] -14.7% | [2] -14.2% | [3] -1.9% | [4] -30.2% | [5] -11.7% | [6] -16.1%

Cc1cc[n+](C)c(Cc2ccccc2)c1C
inactive: [1] -26.7% | [2] -11.1% | [3] -8.9% | [4] -26.1% | [6] -28.9%

NC(N)=N/N=C1\C(=O)N(c2cccc([N+](=O)[O-])c2)C(=O)C1C(=O)Nc1cccc([N+](=O)[O-])c1 (stereo unspecified)
inactive: [1] -17.9% | [2] -22.4% | [3] -17.1% | [4] -29.6% | [5] 1.4% | [6] -14.5%

CCC1(CNC(=O)CN)C(=O)NC(=O)NC1=O
inactive: [1] -14.8% | [2] -0.85% | [3] -4.4% | [4] 27.4% | [5] 2.7% | [6] 21.6%

O=S1(=O)OCCO1
inactive: [1] -3.5% | [2] -9% | [3] -3.8% | [4] -27.4% | [5] -5.55% | [6] 7.9%

CCC(Br)(CC)C(=O)NC(N)=O
inactive: [1] 13.1% | [2] -23.8% | [3] -13.9% | [4] -16.4% | [5] -10.8% | [6] -6.05%

COC(c1ccccc1)(c1ccccc1)C1C(c2ccccc2)N1C1CCCCC1 (stereo unspecified)
inactive: [1] 46.1% | [2] -5.3% | [3] 43.5% | [4] -1.3% | [5] -5.1% | [6] 22.8%

CCOP(=O)(NC(C)(C)C)OCC
inactive: [1] -15.1% | [2] -54% | [3] -21.4% | [4] 8% | [5] -26.1% | [6] -12.8%

COc1ccc2nc3ccccc3c(NCCCN(C)CCCl)c2c1
inactive: [1] 67.8% | [2] 56.5% | [3] 57.8% | [4] 50.5% | [5] -0.5% | [6] 66.2%

CCCC/C=C/C=C/C=C/CCCCCCCC(=O)OCC(COC(=O)CCCCCCC/C=C/C1C=CC(CCCC)C(C(=O)O)C1C(=O)O)OC(=O)CCCCCCC/C=C/C=C/C=C/CCCC (stereo unspecified) (tested in a mixture with another compound)
inactive: [1] -10.8% | [2] -20.1% | [3] 4.55% | [4] -3.85% | [5] 7.6% | [6] -0.45%

CCC(=O)[O][Sn]([CH3])([CH3])[O][Sn]([CH3])([CH3])[O]C(=O)CC
inactive: [1] -2.55% | [2] 18.1% | [3] -28.8% | [4] 11.8% | [5] -16.9% | [6] 3.25%

C1C[N-]CC[N-]1.C1C[N-]CC[N-]1.[Zn]
active: [1] 98.7% | [2] 99.5% | [3] 99.5% | [4] 98.8% | [5] 99.4% | [6] 99.3%

[C-]#[O+].[C-]#[O+].[C-]#[O+].[C-]#[O+].[Fe].[N-]=C(C(F)(F)F)C(F)(F)F
inactive: [1] -16.4% | [2] -19.8% | [3] -11.7% | [4] -0.25% | [5] -11.2% | [6] -25.4%

Cc1cc2[nH]c3c(C#N)c(OC(=O)N(C)C)c(-c4ccccc4)c(=O)n3c2cc1C
inactive: [1] -8.75% | [2] 9.5% | [3] -7.85% | [4] -7.15% | [5] 1.9% | [6] 1.6%

— PubChem BioAssay (NCI)
